Sampled rows, rich in hits. Any-hit rate of the full collection: about 4.9%.
HSP90 inh: HSP90 inhibitors, primary screen, cell lysate, luminescence. 0.91% of 290,000 active. AID 1789, 2009. Rabbit reticulocyte lysate, luciferase refolding luminescence, 3 h. inhibition, % at 5.6 µM;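 active = inhibition above the screen-wide mean plus 3 SD, computed separately per campaign, cut at about 16% in these data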;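 also: 0% = DMSO wells and 100% = 60 µM geldanamycin wells; inhibitors lower the luminescence because luciferase stays unfolded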
HSF1 activator: HSF-1 activators, primary screen, NIH3T3-HGL cells, MG132 stress, luminescence, single point. 1.7% of 300,000 active. NIH3T3-HGL HSF-1 luciferase reporter, 8 h; 100% = twice DMSO control signal. AID 504408, 2011. activation, % at 9 µM;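 active = mean replicate activation of at least 50% with a set share of replicates each reaching 50%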;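 also: 0% = median of the neutral control wells and 100% = twice that signal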
dFosB activator: activators of delta FosB homodimer, primary screen, biochemical, fluorescence polarization, TAMRA-CDK5 oligo, single point. purified delta FosB; percent of positive-control signal above neutral wells. activation, % at 25 µM. 0.99% of 340,000 active. AID 493131, 2011;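 active = mean activation above about 17%, with every replicate also reaching it, limit read from the data, passing the limit was not always enough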
Target sequence (P13346 whole entry, looked up): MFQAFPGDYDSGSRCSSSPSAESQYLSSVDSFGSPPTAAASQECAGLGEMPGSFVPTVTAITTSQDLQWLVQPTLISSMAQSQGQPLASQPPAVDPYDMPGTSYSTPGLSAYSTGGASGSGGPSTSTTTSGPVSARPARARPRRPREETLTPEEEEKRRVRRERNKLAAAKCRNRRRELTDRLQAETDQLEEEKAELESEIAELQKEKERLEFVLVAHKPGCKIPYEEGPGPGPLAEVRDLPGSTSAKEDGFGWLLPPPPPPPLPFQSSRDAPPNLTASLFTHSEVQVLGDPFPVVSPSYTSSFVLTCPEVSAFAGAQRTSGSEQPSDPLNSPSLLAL
HSF1 inhib: HSF1 inhibitors in luciferase reporter cells, primary screen, cell-based, NIH3T3, luminescence; NIH3T3-HGL HSE-luciferase, MG132-induced, luminescence 8 h; hits give low values; activity change, negative = inhibition, % at 7.5 µM (by protocol); 0.77% of 300,000 active;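 active = more than half of replicate wells show activity change below -50%, luminescence cut by over half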;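 also: luciferase reports HSF-1 transcriptional activity via heat shock element; 0% = median of DMSO wells and -100% = zero luminescence signal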
Platelet DG rel: inhibitors of platelet dense granule secretion, primary screen, cell-based, MLPCN, human platelets; inhibition, %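 (compounds screened at 7.5 µM in platelet-rich plasma)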; 0.22% of 300,000 active; human platelet-rich plasma, SFLLRN dense granule ATP release, luminescence; AID 1663, 2009;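 active = mean replicate score, as percent of positive control, at or above 50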
MPTP inh: mitochondrial permeability transition pore inhibitors, primary screen, biochemical, isolated mouse mitochondria, absorbance | Ca2+ swelling absorbance, 30 min | inhibition, % at 10 µM | 1.4% of 360,000 active | AID 602449, 2012;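 active = inhibition of 50% or more, scaled per plate between neutral and stimulator controls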;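 also: 0% = DMSO wells given calcium and 100% = 1 mM EGTA wells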
The depositor's hits bear a star; ? = inconclusive; . = no result given.

SMILES | HSP90 inh | HSF1 activator | dFosB activator | HSF1 inhib | Platelet DG rel | MPTP inh
Cc1ccc(/C=N/NC(=O)c2nn(C)cc2Cl)cc1 | -1 | -1 | -1 | 14 | 53* | -9
Cc1ccc(-c2c(C#N)c(N)n(-c3ccccc3)c(=O)c2C#N)cc1 | 1 | 1 | -1 | -7 | 54* | 5
COc1cccc(NC(=S)NCCC(c2ccccc2)c2ccccc2)c1 | 5 | 33 | -9 | 13 | 3 | 4
Cc1ccc(-c2nc3cnccn3c2Nc2c(C)cccc2C)o1 | -2 | -85 | -8 | -82* | 36 | -3
NC(=O)CC(NC(=O)c1ccc(Br)cc1)c1ccc(N2CCCCCC2)c([N+](=O)[O-])c1 (stereo not drawn) | 1 | 74* | 3 | 46 | -2 | 1
O=C1c2ccccc2C(=O)N1CCN1CCCCC1 | 2 | -6 | -1 | 0 | -1 | -5
COc1ccc(Cl)cc1C(=O)NCC(=O)OCc1ccccc1 | . | -65 | -7 | -52* | 2 | -2
COc1cc(/C=C2/CC(C)OC2=O)c([N+](=O)[O-])cc1OC (stereo not drawn) | -1 | 10 | 4 | -5 | -1 | 1
CCn1c(COc2ccccc2)nnc1SCC(=O)Nc1ccc(N2CCOCC2)cc1 | -1 | 8 | 5 | 5 | 14 | -3
CCCCOc1cccc2c(=O)n(CC(=O)Nc3ccc4c(c3)OCCO4)ccc12 | . | . | . | . | . | 0
CN(C)C(=O)CSc1n[nH]c(=O)[nH]c1=O | 6 | -92 | -5 | -89* | -8 | -2
Cc1cc(C)n(C(N)=NC(=O)c2ccccc2)n1 | . | . | . | . | . | -1
Cc1ccc(C(=O)Nc2ccc(N3CCCC3)cc2)c(C)c1 | 0 | -8 | 49* | 1 | 9 | 0
CC1=CSC2=NC(=O)/C(=C\c3cccn3-c3ccccc3)C(=N)N12 | 4 | -11 | -11 | -14 | -11 | 2
CCCC(=O)OCCNc1cc(Sc2nccn2C)c2nonc2c1[N+](=O)[O-] | 2 | 290* | -3 | 234 | 12 | 1
Cc1occc1C(=O)/C(C#N)=C/c1ccc(O)c(Br)c1 | 0 | 4 | -1 | -6 | -45 | 48
O=C(COc1ccc(F)cc1)c1ccc2c(c1)CCCC2 | -1 | 78* | -6 | 47 | 6 | 1
CCOc1ccc(C2C3=C(CCCC3=O)Nc3ccc4ncccc4c32)cc1 (stereo not drawn) | -1 | 68* | -20 | 33 | -6 | 1
CCCNc1nc(C)nc2c1cnn2CCc1ccccc1 | 0 | 45 | -3 | 22 | 0 | 0
C=CCOc1ccc(CNc2ccc3[nH]c(=O)[nH]c3c2)cc1 | -3 | 9 | -7 | 1 | -3 | 1
Cc1ccc(/C=C/S(=O)(=O)NCCC(=O)NCc2ccccc2F)cc1 | . | . | -10 | . | . | -1
Cc1ccc(NC(=O)c2ccc(CSc3nnc(C)s3)cc2)cc1 | 2 | ? | 0 | 15 | -17 | 1
CCOC(=O)[C@]12CCC=C1N(Cc1ccc(Cl)cc1Cl)C(=O)[C@H](CC(=O)N1CCOCC1)C2 | . | . | . | . | . | 0
CC(NS(=O)(=O)c1ccc2c(c1)CC(C)N2C(=O)C1CC1)c1ccccc1 (stereo not drawn) | -3 | -8 | -6 | 2 | 1 | 1
CCCC(=O)Nc1ccc2c(c1)COC2=O | -1 | -6 | 0 | -8 | -27 | -1
SMILES | HSP90 inh | HSF1 activator | dFosB activator | HSF1 inhib | Platelet DG rel | MPTP inh
CCc1ccccc1NC(=O)c1ccc(NS(C)(=O)=O)cc1 | -3 | -64 | 3 | -56* | -1 | 0
Cc1cccc(NC(=O)Nc2cccc(F)c2)n1 | 4 | 19 | -1 | 13 | 24 | -1
CC(=O)c1cccc(NC(=S)NC(=O)c2cccc(Cl)c2)c1 | -3 | 56* | -6 | 37 | -1 | 0
CCN(CC)Cc1c(C(=O)N/N=C/c2cccc(OCc3cccc(Cl)c3)c2)nnn1-c1nonc1N | -2 | 57* | -14 | 25 | -24 | 4
COc1ccccc1C(=O)NC(=O)COC(=O)Cn1cnc2c1c(=O)n(C)c(=O)n2C | . | 4 | -6 | 0 | 11 | 0
N/C(=N\OC(=O)/C=C/c1ccccc1Cl)c1cccnc1 | -5 | 57* | . | 37 | 9 | 2
CN(C)CCn1c(SCc2ccccc2C#N)nc2c(sc3ccccc32)c1=O | -3 | -2 | -9 | 2 | 3 | -2
O=C(CNC(=O)c1ccco1)N=Nc1c(O)[nH]c2ccc(Br)cc12 | -1 | 10 | -8 | -4 | -1 | 0
Cc1ccc(Nc2nc(N)nc(-c3oc4ccccc4c3C)n2)cc1 | -1 | 21 | 76* | 4 | -4 | 6
CCN1CCc2c(sc(NC(=O)c3cc4ccccc4cc3OC)c2C(N)=O)C1 | -2 | -64 | -21 | -51* | 14 | 2
O=S1(=O)Nc2c(ccc3cccnc23)-c2ccccc21 | 1 | 158* | -7 | 142 | -2 | -4
CCN(CC)S(=O)(=O)c1cc(C(=O)Nc2cc(C)[nH]n2)ccc1Cl | 2 | 26 | -13 | 19 | 8 | 0
COc1ccc(C(=O)/C=C/c2ccc(OC)c(Cn3nnc4ccccc43)c2)cc1 | -3 | 80* | -7 | 44 | -20 | 3
CC1CCN(c2ccc(NC(=O)c3ccc([N+](=O)[O-])o3)cc2)CC1 | . | 98* | -11 | 95 | 0 | 1
CCOc1ccccc1N1CC(C(=O)Nc2cc(S(C)(=O)=O)ccc2Cl)CC1=O (stereo not drawn) | . | 5 | 0 | 4 | 1 | -1
O=c1[nH]c(C2CCN(S(=O)(=O)c3cccc([N+](=O)[O-])c3)CC2)nc2c1nnn2Cc1ccccc1 | 3 | 61* | -2 | 27 | 0 | 1
CCOc1cc([N+](=O)[O-])cc(/C=C2/NC(=O)N(Cc3ccccc3F)C2=O)c1O | -1 | 135* | -4 | 99 | 1 | 0
COc1cccc(N2CCN(C(=O)CCCCCn3c(=S)[nH]c4cc5c(cc4c3=O)OCO5)CC2)c1 | 6 | 16 | 3 | 1 | 1 | -1
COc1ccc(O)c(-c2cn[nH]c2-c2cccs2)c1 | 2 | 2 | -9 | 0 | 1 | -1
COc1cc(/C=C2\SC(=S)N(NS(=O)(=O)c3ccccc3)C2=O)ccc1O | -7 | 5 | 21* | 1 | -1 | 9

Bioassay records: PubChem BioAssay, several laboratories
